Several values for one entry are separate records, joined by “and”; a condition that tells them apart may be missing. Identical values can stand only once. Unmarked numbers belong to inactive results. Results filed as inconclusive are left out. Activity calls are given as the source filed them. Unless noted, calls come from the whole dose curve; as a rule, active = well fitted curve in either direction with a large enough effect (not every such curve was filed as active); inconclusive = small, poorly fitted or top-dose-only effect, or another doubt; inactive = flat fitted curve, though single readings scatter. Some results are limits rather than exact numbers.

Experiment [1] is described as follows: AP1 Signaling Pathway (AID 357).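 Note: ME-180 reporter cells stimulated with EGF at its EC50 level; % is set by controls: 0 for no effect and ±100 for the full control effect.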 The settings on record: ME-180 AP-1-bla reporter, EGF-induced, beta-lactamase ratio, 5 h. The method, boiled down:
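First, ME-180 AP-1-bla cells were cultured overnight at 37 °C in low-serum Opti-MEM. Next, titrated compounds with EC50 EGF were incubated 5 hours. Finally, CCF4 was added for 2.5 hours and the 460/530 nm ratio recorded.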

The target of experiment [2] is Cytochrome P450 1A2 (Homo sapiens) (UniProt P05177). Briefly: p450-cyp1a2 (AID 410; calls by dose curve; note: potency is the fitted concentration of half-maximal effect;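 for activity change, negative = inhibition: -100% = full effect of reference inhibitor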). The note with it: recombinant CYP1A2, luciferin-ME demethylation, luminescence; series mostly up to 25.6 µM. The method, boiled down: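 O-Demethylation of luciferin 6' methyl ether by human CYP1A2 is monitored as luciferase luminescence. Substrate sits at Km (100uM); enzyme is 20nM. Values are scaled to 57 uM furafylline as maximal inhibition.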
Cytochrome P450 1A2 (Homo sapiens), sequence (P05177 whole entry, looked up): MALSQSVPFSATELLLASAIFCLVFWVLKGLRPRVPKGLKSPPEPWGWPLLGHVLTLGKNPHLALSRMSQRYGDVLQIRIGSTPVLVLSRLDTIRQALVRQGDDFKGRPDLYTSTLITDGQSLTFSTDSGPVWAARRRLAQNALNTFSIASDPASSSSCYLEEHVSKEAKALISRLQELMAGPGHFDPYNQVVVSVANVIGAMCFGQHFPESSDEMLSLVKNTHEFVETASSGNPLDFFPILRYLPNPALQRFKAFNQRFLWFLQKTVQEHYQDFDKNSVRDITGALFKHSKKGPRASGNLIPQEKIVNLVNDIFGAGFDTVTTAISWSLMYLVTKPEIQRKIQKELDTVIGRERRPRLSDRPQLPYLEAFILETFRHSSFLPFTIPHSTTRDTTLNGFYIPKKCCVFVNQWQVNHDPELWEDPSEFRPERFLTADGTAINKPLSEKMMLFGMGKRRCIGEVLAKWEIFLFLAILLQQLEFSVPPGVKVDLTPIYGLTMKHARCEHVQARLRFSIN

The nature of experiment [3]: NFAT Signaling Pathway (AID 444).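 Note: carbachol stimulus at about its EC50 of 1 µM final; % is set by controls: 0 for no effect and ±100 for the full control effect.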 The settings on record: Jurkat NFAT-bla M1, carbachol, beta-lactamase ratio, 5 h. The method, boiled down:
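Read-out: CCF4 FRET ratio (460 nm/530 nm) after 1 h RT dye loading, used for %activity and AC50 from titration series. Cells: Jurkat NFAT-β-lactamase/M1 line, treated with compound plus 1 uM carbachol for 5 h, 37 °C.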

Experiment [4] can be described thus: Stat Signaling Pathway (AID 446).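 Note: ME-180 cervical cancer cells given 40 pM IL-6 alongside compound; SIE-controlled beta-lactamase reporter measured as 460/530 nm FRET emission ratio; % is set by controls: 0 for no effect and ±100 for the full control effect.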 The settings on record: ME-180 (cervical carcinoma) SIE beta-lactamase reporter, IL-6 stimulated, 5 h. In short, it runs like this:
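Overnight-plated ME-180 cells bearing a STAT Inducible Element beta-lactamase reporter; 5 h co-exposure to compound and 40 pM IL-6; values normalized to 300 pM IL-6 and 125 nM JAK inhibitor controls.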

Experiment [5] deals with Glucocorticoid receptor (Homo sapiens) (UniProt P04150). Nature of the experiment: GR-GFP Redistribution (AID 450;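 active = compounds whose dose series gives a full or clear partial fitted curve of increased nuclear translocation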; note: potency is the fitted concentration of half-maximal effect). The settings on record: U2OS GR-GFP nuclear translocation, laser cytometry, 2 h.
Glucocorticoid receptor (Homo sapiens), sequence (P04150 whole entry, looked up, the tested form may be a part): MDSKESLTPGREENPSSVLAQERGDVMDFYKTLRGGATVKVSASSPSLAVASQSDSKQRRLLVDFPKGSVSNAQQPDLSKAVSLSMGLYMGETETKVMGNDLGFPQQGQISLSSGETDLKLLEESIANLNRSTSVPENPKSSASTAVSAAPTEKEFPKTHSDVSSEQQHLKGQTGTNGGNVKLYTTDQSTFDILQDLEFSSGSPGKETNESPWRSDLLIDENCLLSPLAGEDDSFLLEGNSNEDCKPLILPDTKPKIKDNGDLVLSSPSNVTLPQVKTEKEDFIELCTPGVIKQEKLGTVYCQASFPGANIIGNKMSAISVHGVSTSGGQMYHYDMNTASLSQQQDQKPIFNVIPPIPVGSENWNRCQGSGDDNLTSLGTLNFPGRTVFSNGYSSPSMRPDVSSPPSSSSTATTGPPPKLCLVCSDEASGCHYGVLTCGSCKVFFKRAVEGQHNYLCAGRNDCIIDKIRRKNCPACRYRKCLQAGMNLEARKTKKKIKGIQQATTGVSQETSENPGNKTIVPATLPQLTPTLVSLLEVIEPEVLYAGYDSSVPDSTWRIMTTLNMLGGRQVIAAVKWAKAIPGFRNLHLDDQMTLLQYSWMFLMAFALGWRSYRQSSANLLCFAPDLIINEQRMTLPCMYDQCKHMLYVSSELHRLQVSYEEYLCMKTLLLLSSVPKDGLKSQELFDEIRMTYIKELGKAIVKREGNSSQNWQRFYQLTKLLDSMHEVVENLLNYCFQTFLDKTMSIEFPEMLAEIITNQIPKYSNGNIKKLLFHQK
For experiment [6], the target named is Mitogen-activated protein kinase 10 (Mus musculus) (UniProt Q61831). Briefly: JNK3 AlphaScreen Assay (AID 530).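 Note: kinase came from lysate of stimulated human HepG2 cells; signal reports phosphorylation of biotinylated GST-cJun 1-79 at Ser73 with 10 µM ATP; % is set by controls: 0 for no effect and ±100 for the full control effect.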 The settings on record: JNK3 lysate, c-Jun phosphorylation; series mostly up to 25.6 µM. The method, boiled down:
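qHTS titrations with 15 min compound pre-incubation before adding ATP (10 uM final). Read-out: AlphaScreen of Ser73-phosphorylated biotin-GST-cJun using HepG2 lysate JNK3 activated by IL-1β and TNFα.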
(In general: Bead proximity is the source of the signal in Alpha formats.)

Experiment [7] in a line: Cell Viability - BJ (AID 421; calls by dose curve;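 note: potency is the fitted concentration of half-maximal effect; cells exposed to compound for 40 hours at 37 °C before readout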). The settings on record: BJ fibroblast viability, qHTS. In short, it runs like this: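 Quantitative HTS: ATP depletion in BJ cells after 40 hr compound exposure in complete culture medium, detected with CellTiter-Glo; AC50 from standard Hill fits.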
Experiment [8] in a line: Cell Viability - Jurkat (AID 426;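 active = dose-dependent loss of cell ATP signal giving a full or clear fitted curve, ranked by lower potency value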; note: potency is the fitted concentration of half-maximal effect). The note with it: qHTS. In short, it runs like this:
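Cells of the human T-cell leukemia line Jurkat (E6-1) are seeded at 5000 per well, treated with compound across a concentration range for 40 hours at 37 °C, then lysed with CellTiter-Glo; luminescence reports ATP.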

Experiment [9] is described as follows: Cell Viability - Hek293 (AID 427;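 active = compounds whose dose-response curve shows a full or clear partial loss of cell viability, called from curve shape rather than a numeric limit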;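 note: potency is the fitted concentration of half-maximal effect; cells exposed to compound for 40 hours at 37 °C before reading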). The note with it: qHTS. The method, boiled down: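 AC50 values derive from Hill-modelled concentration-response of ATP-based luminescence, normalized between DMSO-only and 100 uM tamoxifen controls. Cells were exposed in complete culture medium for 40 hr at 37 °C before detection.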
(In general: In qHTS, concentration-response curves come from the screen itself.)

A short description of experiment [10]: Cell Viability - HepG2 (AID 433; calls by dose curve;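 note: potency is the fitted concentration of half-maximal effect; potency for ATP loss meaning cytotoxicity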). The settings on record: qHTS. The method, boiled down:
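HepG2 cells, 1500 per well, treated 40 hr at 37 °C in complete medium; viability from intracellular ATP by CellTiter-Glo luminescence. Normalized to DMSO and 100 uM tamoxifen; AC50 from Hill fit of qHTS concentration-response.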

Experiment [11] in a line: Cell Viability - MRC5 (AID 434; calls by dose curve;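 note: potency is the fitted concentration of half-maximal effect; potency reflects cytotoxicity seen as loss of intracellular ATP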). The settings on record: MRC5 lung fibroblast viability, qHTS. In short, it runs like this:
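AC50 values come from Hill-equation fits of intracellular ATP loss, measured by CellTiter-Glo luminescence. Normal lung fibroblasts (MRC5) had 40 hr compound treatment at 37 C, normalized between DMSO and 100 uM tamoxifen.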

Experiment [12] in a line: Cell Viability - SK-N-SH (AID 435; calls by dose curve;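 note: potency is the fitted concentration of half-maximal effect; compound exposure lasted 40 h at 37 °C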). The note with it: SK-N-SH neuroblastoma cell viability qHTS. In short, it runs like this: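 SK-N-SH neuroblastoma cells (1500/well) treated 40 h at 37 °C in complete medium; viability read as cellular ATP by CellTiter-Glo luminescence. Normalized to DMSO and 100 uM tamoxifen; AC50 from Hill fits of qHTS concentration-response.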
Experiment [13] can be described thus: Cell Viability - N2a (AID 540; active = well fitted curve in the direction sought with a large enough effect; an effect the other way counts as inactive or inconclusive; note: nearly all actives have a fitted effect of over 45% in size; note: potency is the fitted concentration of half-maximal effect;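 for activity change, negative = cytotoxicity: plate controls were DMSO alone for no effect and tamoxifen control for full effect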). The settings on record: N2a mouse neuroblastoma cell viability; activity change, negative = cytotoxicity: at 92.2 µM (top of the series). In short, it runs like this:
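Cytotoxicity was scored as loss of cellular ATP in N2a cells, a mouse neuroblastoma line. Compounds are applied in a qHTS concentration series for 40 hr at 37 °C.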

The nature of experiment [14]: Cell Viability - NIH 3T3 (AID 541; active = well fitted curve in the direction sought with a large enough effect; an effect the other way counts as inactive or inconclusive;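 note: plate controls were DMSO alone for no effect and tamoxifen positive control for full effect; nearly all actives have a fitted effect of over 25% in size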). The settings on record: NIH 3T3 cell viability, qHTS; activity change, negative = cytotoxicity: at 92.2 µM (top of the series). The method, boiled down:
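Cells seeded at 1000/well, rested 5 hr at 37 °C, then dosed and incubated 40 hr at 37 °C. CellTiter-Glo added, 20 min room temperature, luminescence read. AC50 by Hill fit.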

A short description of experiment [15]: Cell Viability - HUV-EC-C (AID 542; active = well fitted curve in the direction sought with a large enough effect; an effect the other way counts as inactive or inconclusive; note: % is set by controls: 0 for no effect and ±100 for the full control effect; nearly all actives have a fitted effect of over 35% in size). The note with it: HUV-EC-C endothelial cell viability, qHTS; series mostly up to 92.2 µM. In short, it runs like this: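 Cells were seeded at 1000 per well and incubated 5 hr at 37 °C before compound addition. After 40 hr at 37 °C, CellTiter-Glo reagent was added for 20 min and luminescence read. AC50 values came from Hill-equation modelling.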

Experiment [16] is described as follows: Cell Viability - H-4-II-E (AID 543; active = well fitted curve in the direction sought with a large enough effect; an effect the other way counts as inactive or inconclusive; note: nearly all actives have a fitted effect of over 35% in size; note: potency is the fitted concentration of half-maximal effect). The note with it: H-4-II-E rat hepatoma viability; series mostly up to 92.2 µM. In short, it runs like this:
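Cells seeded at 1500 per well and rested 5 hr; compounds added; 40 hr incubation at 37 °C; CellTiter-Glo added, 20 min at room temperature; luminescence read. Hill-equation fits gave AC50.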

Experiment [17] can be described thus: Cell Viability - SH-SY5Y (AID 544; active = well fitted curve in the direction sought with a large enough effect; an effect the other way counts as inactive or inconclusive; note: nearly all actives have a fitted effect of over 55% in size; note: potency is the fitted concentration of half-maximal effect;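 for viability change, negative = cytotoxic: 0% = DMSO alone and -100% = 100 µM tamoxifen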). The settings on record: SH-SY5Y neuroblastoma cell viability; viability change, negative = cytotoxic: at 92.2 µM (top of the series). The method, boiled down:
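Cells were plated at 1500 per well and allowed 5 hr at 37 °C. Compounds were added across a concentration range and incubated 40 hr at 37 °C. CellTiter-Glo was added for 20 min at room temperature before luminescence reading.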

A short description of experiment [18]: Cell Viability - Renal Proximal Tubule (AID 545; active = well fitted curve in the direction sought with a large enough effect; an effect the other way counts as inactive or inconclusive; note: nearly all actives have a fitted effect of over 40% in size; note: potency is the fitted concentration of half-maximal effect;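 for activity change, negative = cytotoxicity: 0% = DMSO only and -100% = 100 µM tamoxifen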). The settings on record: renal proximal tubule cells viability, primary cells of rat origin; activity change, negative = cytotoxicity: at 91.7 µM (top of the series). The method, boiled down: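 Rat renal proximal tubule primary cells, 1000/well, exposed to compounds for 40 hr at 37 °C in complete medium; cellular ATP read by CellTiter-Glo luminescence. AC50 from concentration-response fitted with standard Hill equation.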

Experiment [19] has as its target Lysosomal acid glucosylceramidase (Homo sapiens) (UniProt P04062). Briefly: Glucocerebrosidase-p2 (AID 348; in the data active = potency below about 10 µM; note: potency is the fitted concentration of half-maximal effect). The note with it: purified GBA, blue fluorogenic substrate, 40 min. The method, boiled down:
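Normal human glucocerebrosidase (0.2 nM) with blue fluorogenic substrate (80 uM final) in citrate/phosphate pH 5.9 with 10mM sodium taurocholate, 0.01% tween-20; 40 min RT, NaOH/glycine stop; fluorescence Ex 365/Em 440; AC50 from a titration from 0.6 nM upwards.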

The target in experiment [20] is Glucocorticoid receptor (Homo sapiens) (UniProt P04150). Nature of the experiment: GR-EFC Redistribution (AID 451; calls by dose curve; note: potency is the fitted concentration of half-maximal effect). The settings on record: CHO-K1 GR-EFC translocation, beta-gal luminescence, 2 h. In short, it runs like this:
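Translocation of GR-ED fusion to nuclear EA restores b-gal, read by luminescence after 1 h room-temperature detection. Engineered CHO-K1 biosensor cells, 1,000/well, exposed 2 h at 37 C to titrations up to 46 uM final.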

Lysosomal acid glucosylceramidase (Homo sapiens), sequence (P04062 whole entry, looked up): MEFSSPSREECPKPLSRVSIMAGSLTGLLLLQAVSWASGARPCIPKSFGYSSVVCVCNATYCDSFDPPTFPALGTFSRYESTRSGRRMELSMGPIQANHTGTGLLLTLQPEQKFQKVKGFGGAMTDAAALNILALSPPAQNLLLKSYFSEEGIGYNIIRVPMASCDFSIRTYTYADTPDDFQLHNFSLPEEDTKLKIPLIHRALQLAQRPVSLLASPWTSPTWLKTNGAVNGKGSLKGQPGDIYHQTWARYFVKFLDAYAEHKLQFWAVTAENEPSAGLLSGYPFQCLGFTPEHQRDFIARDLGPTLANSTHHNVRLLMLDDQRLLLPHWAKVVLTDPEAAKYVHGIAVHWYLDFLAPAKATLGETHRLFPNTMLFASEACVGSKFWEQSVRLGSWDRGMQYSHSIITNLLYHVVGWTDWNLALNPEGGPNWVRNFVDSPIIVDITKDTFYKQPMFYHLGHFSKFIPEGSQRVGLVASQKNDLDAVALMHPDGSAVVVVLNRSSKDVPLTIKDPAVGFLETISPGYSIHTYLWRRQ

As for `O=C(CCCN1CCC(O)(c2ccc(Br)cc2)CC1)c1ccc(F)cc1`, the activity change, negative = inhibition in experiment [1] (at 17.2 µM (top of the series)) is 13.1%; in experiment [3] (at 17.2 µM (top of the series)), -24.7%. The values for the Potency in experiment [2] and in experiment [5] were 5.01 µM (active) and above 20.6 µM, respectively. The activity, negative = inhibition in experiment [4] (at 17.2 µM (top of the series)) is 1.5%. Moreover, the result in experiment [6] was inactive.
Take `CCCCOc1cc(C(=O)NCCN(CC)CC)c2ccccc2n1`: the activity change, negative = inhibition was 13.7% and 13.1% and 14.9% in experiment [1] (at 17.2 µM (top of the series)); 3.91% and -0.708% and -6.28% in experiment [3] (at 17.2 µM (top of the series)). In addition, the Potency is 5.01 µM (active) in [2] and above 20.6 µM in [5]. Also, the activity, negative = inhibition in [4] (at 17.2 µM (top of the series)) is 0.235% and -1.92% and -8.41%. In experiment [6], the compound was classed as inactive.
`CC(=O)Oc1ccc(C(c2ccc(OC(C)=O)cc2)c2ccccn2)cc1`: the activity change, negative = inhibition is -26.3% and -21% in experiment [1] (at 17.2 µM (top of the series)); 7.84% and -13.9% in experiment [3] (at 17.2 µM (top of the series)). Also, the Potency entry in experiment [2], in [13], in [14], in [15], in [16] and in experiment [17] was “inactive” throughout. Also, the Potency in experiment [7], in [8], in experiment [9], in [10], in experiment [11] and in experiment [12] was above 92 µM throughout. In addition, in [6], the compound was classed as inactive. Also, the activity change, negative = cytotoxicity in [18] is -2.53%.
Consider `OC(CCN1CCCCC1)(c1ccccc1)c1ccccc1`, for which the Potency in [19] is above 11.4 µM. In addition, the activity change, negative = inhibition in experiment [1] (at 7.69 µM (top of the series)) is -3.31%; in experiment [1] (at 17.2 µM (top of the series)) it was 7.98% and -4.16%; in [3] (at 7.69 µM (top of the series)), -73.6% (active); in experiment [3] (at 17.2 µM (top of the series)), -42.4% (active) and -77.8% (active). In [2], the Potency result is “inactive”. Moreover, the activity, negative = inhibition in [4] (at 7.69 µM (top of the series)) is -4.56%; in [4] (at 17.2 µM (top of the series)), 8.93% and 3.51%. In addition, in [6], the compound was classed as inactive.
In the case of `COc1cccc2c1C(=O)c1c(O)c3c(c(O)c1C2=O)C[C@@](O)(C(C)=O)C[C@@H]3O[C@H]1C[C@H](N)[C@H](O)[C@H](C)O1`, the figures for the activity change, negative = inhibition in [1] (at 17.2 µM (top of the series)) and in [3] (at 17.2 µM (top of the series)) were -116% (active) and -129% (active), respectively. The Potency in experiment [2] is 31.6 µM (active); in experiment [7], 4.61 µM (active); in [8], 0.0218 µM (active); in experiment [9] it was 0.00723 µM (active); in [10], 49.7 µM (active); in [11] it was 19.5 µM (active). For the same compound, the Potency in experiment [12] is 0.0141 µM (active); in [5] it was > 46 µM and > 20.6 µM; in [20], above 46 µM; in experiment [13] it was 0.251 µM (active); in [16] it was 3.16 µM (active); in experiment [17], 0.00794 µM (active). Moreover, the Potency in experiment [18] is 3.98 µM (active). In addition, the activity, negative = inhibition in [4] (at 17.2 µM (top of the series)) is -103% (active).
Take `CCN1CCC[C@H]1CNC(=O)c1c(OC)ccc(Br)c1OC`: the activity change, negative = inhibition in experiment [1] (at 17.2 µM (top of the series)) is -5.77%; in [3] (at 17.2 µM (top of the series)), -26.9%. For the same compound, the Potency result in [2] is “inactive”. Also, the activity, negative = inhibition in [4] (at 17.2 µM (top of the series)) is 14.1%. Also, in [6], the result was inactive.

The values above are taken from PubChem BioAssay (NCATS).
